PubChem BioAssay (Tox21)
Several values for one entry are separate records, joined by “and”; a condition that tells them apart may be missing. Equal entries are not always repeated. Results filed as inconclusive are left out. Activity calls are given as the source filed them. Unless noted, the call rests on the fitted dose curve; in most records, active means well fitted curve in the direction sought with a large enough effect in the repeat runs; inconclusive means weak or mixed curves; inactive means no such curve, though single readings can be large; an effect the other way counts as inactive or inconclusive.

Key:
[1] = qHTS assay to test for compound auto fluorescence at 535 nm (green) in HEK293 cells (AID 720680)
[2] = qHTS assay to test for compound auto fluorescence at 460 nm (blue) in HEK293 cell free culture (AID 720681)
Procedure, shortened: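 Blue fluorescence (Ex 405/Em 460 nm, triamterene-equivalent) was read immediately after pin transfer of compound or DMSO into medium (DMEM, 10% FBS) without cells.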

[3] = qHTS assay to test for compound auto fluorescence at 535 nm (green) in HEK293 cell free culture (AID 720682)
Procedure, shortened: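 Using fluorescein as calibrant, autofluorescence was quantified at 485/535 nm in cell-free DMEM containing 10% FBS after pintool addition of compound or vehicle.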

[4] = qHTS assay to test for compound auto fluorescence at 590 nm (red) in HEK293 cell free culture (AID 720683)
Procedure, shortened: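 Red-channel autofluorescence of compounds in culture medium (DMEM, 10% FBS), no cells, measured at 540/590 nm. Rose Bengal sodium is the reference fluorophore for equivalence.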

[5] = qHTS assay to test for compound auto fluorescence at 590 nm (red) in HepG2 cell free culture (AID 720684)
Procedure, shortened: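 Steps: dispense MEM/10% FBS medium, no cells; pin compound or DMSO vehicle; read red channel, Ex/Em 540/590 nm. Output given as Rose Bengal sodium equivalents.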

[6] = qHTS assay to test for compound auto fluorescence at 460 nm (blue) in HepG2 cell free culture (AID 720685)
Procedure, shortened: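 Compound (23 nL) or DMSO pinned into cell-free MEM with 10% FBS; blue fluorescence read at 405/460 nm excitation/emission, expressed as auto-fluorescence equivalency to triamterene.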

[7] = qHTS assay to test for compound auto fluorescence at 535 nm (green) in HepG2 cell free culture (AID 720686)
[8] = qHTS assay to test for compound auto fluorescence at 460 nm (blue) in HepG2 cells (AID 720687)
Procedure, shortened: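 Blue-channel autofluorescence (Ex/Em 405/460 nm, triamterene-equivalent) was measured after 1 hr compound exposure at 37 C, 5% CO2. Cells were HepG2, plated overnight at 37 C in MEM plus 10% FBS.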

[9] = biological target: Glucocorticoid receptor (Homo sapiens) (UniProt P04150); test: qHTS assay to identify small molecule agonists of the glucocorticoid receptor (GR) signaling pathway (AID 720691; active means well fitted activation curve with a large enough effect in the signal ratio in the repeat runs, not every such curve was filed as active; the % refers to the signal ratio)
Procedure, shortened: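 Agonist mode in a HeLa line carrying a GRE-controlled beta-lactamase reporter. Compounds act for 18 h at 37 C before a 2 h room-temperature FRET substrate step and fluorescence reading.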

[10] = qHTS assay to identify small molecule antagonists of the glucocorticoid receptor (GR) signaling pathway - cell viability counter screen (AID 720693); further: nearly all actives have a fitted effect of over 55% in size; further: potency means the concentration at half of the fitted maximal effect
[11] = qHTS assay for identifying genotoxic compounds that show differential cytotoxicity against isogenic chicken DT40 cell lines with known DNA damage response pathways - wild type cell line (AID 743012); further: nearly all actives have a fitted effect of over 60% in size; further: potency means the concentration at half of the fitted maximal effect
Procedure, shortened: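 Cells (DT40 wild type, 300/well) are treated with DMSO-dissolved compounds after a ~0.5 h pre-incubation and kept 40 h at 37 C/5% CO2. Viability is then measured by CellTiter-Glo luminescence following 30 min at room temperature.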

[12] = qHTS assay for identifying genotoxic compounds that show differential cytotoxicity against isogenic chicken DT40 cell lines with known DNA damage response pathways - Rev3 mutant cell line (AID 743014); further: nearly all actives have a fitted effect of over 55% in size; further: potency means the concentration at half of the fitted maximal effect
[13] = qHTS assay for identifying genotoxic compounds that show differential cytotoxicity against isogenic chicken DT40 cell lines with known DNA damage response pathways - Rad54/Ku70 mutant cell line (AID 743015); further: nearly all actives have a fitted effect of over 60% in size; further: potency means the concentration at half of the fitted maximal effect
[14] = qHTS assay to identify small molecule antagonists of the androgen receptor (AR) signaling pathway - cell viability counter screen (AID 743033; further: nearly all actives have a fitted effect of over 45% in size; further: potency means the concentration at half of the fitted maximal effect)
[15] = qHTS assay to identify small molecule antagonists of the androgen receptor (AR) signaling pathway using the MDA cell line - cell viability counter screen (AID 743041; further: nearly all actives have a fitted effect of over 45% in size; further: potency means the concentration at half of the fitted maximal effect)
Procedure, shortened: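 Cells were plated at 3,000 per well and left 5 h. Compounds in DMSO were then pinned in, followed by R1881. After 16 h at 37C, CellTiter-Fluor fluorescence gave viability.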

[16] = biological target: Glucocorticoid receptor (Homo sapiens) (UniProt P04150); test: qHTS assay to identify small molecule antagonists of the glucocorticoid receptor (GR) signaling pathway (AID 720692; active means well fitted inhibition curve with a large enough effect in the signal ratio in the repeat runs, not every such curve was filed as active; the % refers to the signal ratio)
Procedure, shortened: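 Cells plated, rested 4 h at 37 C/5% CO2; compounds in DMSO pin-transferred; dexamethasone added to 5 nM final; 18 h at 37 C; B/G FRET substrate added, 2 h room temperature; fluorescence measured.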

[17] = biological target: Androgen receptor (Homo sapiens) (UniProt P10275); test: qHTS assay to identify small molecule antagonists of the androgen receptor (AR) signaling pathway using the MDA cell line (AID 743042; further: nearly all actives have a fitted effect of over 55% in size)
Procedure, shortened: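 Antagonist mode: compounds plus R1881 agonist added to MDA-kb2 AR-luc cells, incubated 16 h at 37C. Luciferase reporter luminescence quantified, with multiplexed CellTiter-Fluor readout for cell viability.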

Measured: Potency
On the % scale 0 is the no-effect control and ±100 the full control effect.

Sequence of Glucocorticoid receptor (Homo sapiens) (P04150 whole entry, looked up): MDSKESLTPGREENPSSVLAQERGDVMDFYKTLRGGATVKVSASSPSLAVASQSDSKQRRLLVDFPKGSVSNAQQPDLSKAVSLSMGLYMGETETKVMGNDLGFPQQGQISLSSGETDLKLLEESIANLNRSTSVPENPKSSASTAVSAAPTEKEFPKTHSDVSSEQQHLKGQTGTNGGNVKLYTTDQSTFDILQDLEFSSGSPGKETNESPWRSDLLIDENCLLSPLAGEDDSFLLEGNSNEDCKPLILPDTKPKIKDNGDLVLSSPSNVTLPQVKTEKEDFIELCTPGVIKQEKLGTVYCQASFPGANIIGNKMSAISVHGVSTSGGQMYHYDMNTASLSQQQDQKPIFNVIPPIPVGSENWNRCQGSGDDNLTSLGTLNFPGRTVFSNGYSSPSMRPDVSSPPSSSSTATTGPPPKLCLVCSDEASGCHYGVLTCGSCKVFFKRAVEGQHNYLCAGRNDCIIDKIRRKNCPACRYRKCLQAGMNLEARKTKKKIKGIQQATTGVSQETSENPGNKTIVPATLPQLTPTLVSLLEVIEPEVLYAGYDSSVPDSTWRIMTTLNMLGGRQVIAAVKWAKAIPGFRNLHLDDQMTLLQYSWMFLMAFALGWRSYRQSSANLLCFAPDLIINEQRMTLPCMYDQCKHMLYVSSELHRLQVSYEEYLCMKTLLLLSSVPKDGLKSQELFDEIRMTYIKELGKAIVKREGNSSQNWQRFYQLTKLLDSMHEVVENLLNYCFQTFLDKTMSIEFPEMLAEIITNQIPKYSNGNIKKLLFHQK
Sequence of Androgen receptor (Homo sapiens) (P10275 whole entry, looked up): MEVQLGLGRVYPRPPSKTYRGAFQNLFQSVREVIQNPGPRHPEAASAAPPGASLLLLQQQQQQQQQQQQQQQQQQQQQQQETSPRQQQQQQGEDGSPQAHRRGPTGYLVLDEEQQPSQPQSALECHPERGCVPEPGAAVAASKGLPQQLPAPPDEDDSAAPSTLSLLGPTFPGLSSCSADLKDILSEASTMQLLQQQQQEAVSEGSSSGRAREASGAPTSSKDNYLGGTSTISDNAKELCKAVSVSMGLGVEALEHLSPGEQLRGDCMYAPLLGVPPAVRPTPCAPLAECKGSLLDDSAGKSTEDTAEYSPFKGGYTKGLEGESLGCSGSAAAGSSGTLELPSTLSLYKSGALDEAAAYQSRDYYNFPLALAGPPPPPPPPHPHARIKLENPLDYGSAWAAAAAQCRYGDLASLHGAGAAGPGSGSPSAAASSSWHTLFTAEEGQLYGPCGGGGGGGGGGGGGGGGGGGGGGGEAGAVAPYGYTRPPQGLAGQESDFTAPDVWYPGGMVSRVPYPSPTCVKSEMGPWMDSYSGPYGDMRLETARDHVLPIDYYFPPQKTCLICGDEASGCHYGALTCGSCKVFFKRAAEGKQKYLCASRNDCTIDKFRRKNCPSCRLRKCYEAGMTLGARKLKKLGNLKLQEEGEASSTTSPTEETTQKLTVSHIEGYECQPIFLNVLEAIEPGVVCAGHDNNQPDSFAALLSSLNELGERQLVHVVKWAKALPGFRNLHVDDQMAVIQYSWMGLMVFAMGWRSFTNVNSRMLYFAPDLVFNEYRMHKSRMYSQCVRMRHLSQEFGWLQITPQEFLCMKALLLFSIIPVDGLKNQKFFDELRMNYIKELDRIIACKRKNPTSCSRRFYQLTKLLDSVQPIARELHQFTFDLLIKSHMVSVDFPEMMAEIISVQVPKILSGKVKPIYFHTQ

CC(C)CCCCCCc1ccc(O)cc1
active: [10] 25 µM | [11] 21.1 µM and 62.2 µM and 27.3 µM | [12] 11.9 µM and 17.5 µM and 30.6 µM | [13] 21.1 µM and 62.2 µM and 27.3 µM
inactive: [1] | [2] | [3] | [4] | [5] | [6] | [7] | [8] | [9] | [14] | [15]

COc1ccc(CCN(C)CCCC(C#N)(c2ccc(OC)c(OC)c2)C(C)C)cc1OC (stereo not drawn)
active: [11] 13.3 µM and 54.4 µM | [12] 23.7 µM and 27.3 µM | [13] 29.8 µM and 61 µM
inactive: [1] | [2] | [3] | [4] | [5] | [6] | [7] | [8] | [10]

CC(=O)OCCOCCOCCOC(C)=O
inactive: [1] | [2] | [3] | [4] | [5] | [6] | [7] | [8] | [10] | [11] | [12] | [13] | [14] | [15]

Oc1c(Cl)cc(Cl)cc1Sc1cc(Cl)cc(Cl)c1O
active: [10] 19.5 µM and 28 µM and 21.9 µM | [11] 11.9 µM and 27.4 µM and 17.2 µM | [12] 17.3 µM [middle of 4 runs] | [13] 17.3 µM [middle of 4 runs] | [14] 6.18 µM and 8.85 µM and 6.16 µM | [15] 55.4 µM
inactive: [1] | [2] | [3] | [4] | [5] | [6] | [7] | [8]

CC(COc1ccccc1)N(CCCl)Cc1ccccc1 (stereo not drawn)
inactive: [1] | [2] | [3] | [4] | [5] | [7] | [8] | [9] | [10] | [14] | [15]
active: [11] 21.1 µM and 27.3 µM | [12] 13.3 µM and 34.7 µM and 5.45 µM | [13] 23.7 µM and 15.4 µM

NC(N)=Nc1nc(CSCC/C(N)=N/S(N)(=O)=O)cs1
inactive: [1] | [2] | [3] | [4] | [5] | [7] | [8] | [9] | [16] | [10] | [11] | [12] | [13] | [14] | [15]

CCN(CC)CCOc1ccc(/C(=C(\Cl)c2ccccc2)c2ccccc2)cc1
inactive: [1] | [2] | [3] | [4] | [5] | [6] | [7] | [8] | [15] | [17]
active: [11] 1.19 µM and 140 nM | [12] 422 nM and 24.8 nM | [13] 1.68 µM and 44.2 nM | [14] 15.8 µM
